Compound activity deposited in PubChem by several laboratories.
BoNT A protease – blocks Botulinum neurotoxin A light chain protease. inhibition, % at 10 µM. hit rate 0.17% among 360,000. multiplex microsphere protease substrate cleavage, flow cytometry
Autofluor counter – flagged as autofluorescent in microsphere protease counterscreen | compound autofluorescence counterscreen, microsphere flow cytometry; active compounds read high | fluorescence intensity (test concentration not listed) | hit rate 3.1% among 360,000 | AID 624483; in the data active means fluorescence intensity above about 16000; inconclusive means no clear call, values can overlap the other calls
Anthrax LF prot – inhibitors of Bacillus anthracis lethal factor protease; P15917; multiplex microsphere protease cleavage assay, LF; inhibition, % at 10 µM; hit rate 0.12% among 360,000
Target sequence (P15917 whole entry, looked up): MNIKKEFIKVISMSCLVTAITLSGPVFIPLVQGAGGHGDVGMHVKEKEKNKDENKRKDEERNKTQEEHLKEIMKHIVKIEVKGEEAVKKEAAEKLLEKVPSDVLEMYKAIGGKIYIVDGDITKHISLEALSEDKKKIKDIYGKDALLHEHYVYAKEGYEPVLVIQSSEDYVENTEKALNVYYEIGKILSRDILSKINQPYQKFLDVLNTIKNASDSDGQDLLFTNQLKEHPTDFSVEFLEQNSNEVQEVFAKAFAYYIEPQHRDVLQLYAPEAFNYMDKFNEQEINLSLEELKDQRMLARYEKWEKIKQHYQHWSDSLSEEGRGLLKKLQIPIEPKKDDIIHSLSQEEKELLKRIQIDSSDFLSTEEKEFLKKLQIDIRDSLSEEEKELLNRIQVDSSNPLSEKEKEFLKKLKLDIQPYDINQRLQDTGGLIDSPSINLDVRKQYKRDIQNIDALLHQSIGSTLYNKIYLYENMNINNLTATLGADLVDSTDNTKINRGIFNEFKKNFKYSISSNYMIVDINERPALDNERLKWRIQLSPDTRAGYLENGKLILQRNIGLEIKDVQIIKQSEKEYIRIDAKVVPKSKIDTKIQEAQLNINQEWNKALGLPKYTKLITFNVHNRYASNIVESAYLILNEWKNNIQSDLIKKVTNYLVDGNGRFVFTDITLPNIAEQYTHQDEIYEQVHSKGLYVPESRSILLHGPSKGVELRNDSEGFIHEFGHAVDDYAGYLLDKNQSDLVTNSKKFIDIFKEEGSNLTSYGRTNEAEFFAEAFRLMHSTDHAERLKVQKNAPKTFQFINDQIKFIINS
BH1578 lux ind – induces V. cholerae light production without autoinducers | V. cholerae BH1578 lux reporter, luminescence, 6 h | activation, % at 18.7 µM | hit rate 0.16% among 350,000; in the data active means activation mostly above about 9.7%, no sharp cut-off; inconclusive means no clear call, values can overlap the other calls; inactive means mostly below about 3.7%
BoNT F protease – inhibitors of Botulinum neurotoxin F light chain protease | Multiplex microsphere protease cleavage assay, flow cytometry | inhibition, % at 10 µM | hit rate 0.22% among 360,000 | AID 588497; in the data active means inhibition above about 35%, passing the limit was not always enough; inconclusive means no clear call, values can overlap the other calls
BJeLR lethal – BJeLR cell viability loss; BJeLR (HRASV12) viability, CellTiter-Glo ATP luminescence, 48 h; AID 1554; hit rate 0.17% among 300,000; inhibition, % (test concentration not listed); in the data active means inhibition above about 50%; inconclusive means no clear call, values can overlap the other calls
BoNTA LC inh 1 – BoNT/A light chain protease inhibition. hit rate 3% among 720. multiplex microsphere protease assay, flow cytometry. inhibition, % at 10 µM. shares compounds with BoNT F protease; in the data active means inhibition above about 32%
BoNTF LC inh 1 – blocks botulinum neurotoxin F light chain protease; 720 tested, under 10 active; shares compounds with BoNT F protease; multiplex microsphere protease cleavage assay, flow cytometry; inhibition, % at 10 µM; call rule not given here
LF protease CP1 – blocks anthrax lethal factor protease; shares compounds with BoNT F protease; multiplex microsphere protease cleavage assay, LF; inhibition, % at 10 µM; 720 tested, under 10 active; AID 602142; call rule not given here
Each line names hits and unclear results; the compound was inactive in the other large screens (follow-up assays come after a bar, where shown). Sampled rows, rich in hits. Any-hit rate of the full collection: about 3.7%. Unless noted, no stated cut-off is given here; in the data, active means inhibition above about 30%; inconclusive means no clear call, values can overlap the other calls; inactive means below that.

OC(CNC1Cc2ccccc2C1)c1ccccc1 (configuration not stated)	BoNT F protease 36 | BoNTA LC inh 1 inactive | BoNTF LC inh 1 inactive | LF protease CP1 inactive
O=C(c1ccc(NS(=O)(=O)c2ccc3c(c2)OCCO3)cc1)N1CCCCC1	none
Cc1ccc(C(=O)Nc2scc(-c3ccccc3)c2C(=O)O)cc1	BoNT F protease 36 | BoNTA LC inh 1 inactive | BoNTF LC inh 1 inactive | LF protease CP1 inactive
COc1ccc(CN2C[C@@H](CO)O[C@@H](n3cnc4c(NCc5ccncc5)ncnc43)C2)cc1	none (no result: BJeLR lethal)
CCCCOc1c(Br)cc(CNCCCN2CCOCC2)cc1OC	none
COc1cc(CN2C[C@@H](CO)O[C@@H](n3cnc4c(N5CCOCC5)ncnc43)C2)cc(OC)c1OC	none (no result: BJeLR lethal)
CCOc1ccc2nc(SCC(=O)NC(=O)NCc3ccco3)sc2c1	none
CSc1ccc(C(=O)C2CCCN(CCCn3cccn3)C2)cc1 (configuration not stated)	BoNT F protease 37 | BoNTA LC inh 1 inactive | BoNTF LC inh 1 inactive | LF protease CP1 inactive
CC(C)CCNC(=O)c1ccc(CS(=O)(=O)Cc2ccccc2F)o1	none
CCOc1c(Br)cc(C(N)=O)cc1OCc1ccccc1	BoNT F protease 36 | BoNTA LC inh 1 inactive | BoNTF LC inh 1 inactive | LF protease CP1 inactive
O=[N+]([O-])c1ccc(N2CCN(Cc3ccccc3)CC2)c2c1no[n+]2[O-]	none (no result: BJeLR lethal)
CN(Cc1ccc(Cl)cc1)C(CCc1ccccc1)C(=O)NC1CCCCC1 (configuration not stated)	none (no result: BH1578 lux ind, BJeLR lethal)
CCn1c(SCC(=O)c2c[nH]c3ccccc23)nc2cc(S(=O)(=O)N3CCOCC3)ccc21	BoNT A protease 49 | BoNTA LC inh 1 inactive | BoNTF LC inh 1 inactive | LF protease CP1 inactive
CCCCCCCCOC(=O)c1cc([N+](=O)[O-])c(Sc2ncnc3nc[nH]c23)c([N+](=O)[O-])c1	none (no result: BJeLR lethal)
CC(=O)c1c(N2CCN(c3ccccc3)CC2)nc(=S)n(-c2ccccc2)c1C	none (no result: BH1578 lux ind)
COc1cccc(-c2ncc3ccccn23)c1	none | BoNTA LC inh 1 inactive | BoNTF LC inh 1 inactive | LF protease CP1 inactive
CC(C)(C)NC(=O)C(c1cccs1)N(Cc1ccco1)C(=O)c1csnn1 (configuration not stated)	none
COc1cc(-c2ncc3ccccn23)cc(OC)c1OC	none | BoNTA LC inh 1 inactive | BoNTF LC inh 1 inactive | LF protease CP1 inactive
Cn1cnnc1SCC(=O)Nc1ccc(S(N)(=O)=O)cc1	Anthrax LF prot 34, BoNT F protease 37 | BoNTA LC inh 1 inactive | BoNTF LC inh 1 inactive | LF protease CP1 inactive
CC(=O)NC(=S)Nc1sc2c(c1C#N)CCCCC2	none
Oc1[nH]c(N=C2N=c3ccccc3=N2)c2ccccc12	BoNT F protease 111, BJeLR lethal 54 | BoNTA LC inh 1 inactive | BoNTF LC inh 1 32 | LF protease CP1 inactive
Cc1ccc(S(=O)(=O)N2CCCCC2C(=O)O)cc1 (configuration not stated)	none
COc1cc(NS(=O)(=O)c2ccc(NC(=S)NC(=O)c3ccco3)cc2)nc(OC)n1	none
COc1ccc(-c2ncc3ccccn23)cc1	none | BoNTA LC inh 1 inactive | BoNTF LC inh 1 inactive | LF protease CP1 inactive
Cn1cnnc1SCC(=O)NCCC(c1ccccc1)c1ccccc1	none
COc1ccc(-c2nnc(OC)c3ccccc23)cc1	BoNT F protease 37 | BoNTA LC inh 1 inactive | BoNTF LC inh 1 inactive | LF protease CP1 inactive
COC(=O)c1ccc(COc2ccc(-c3nn[nH]n3)cc2)cc1	BoNT A protease 49, BoNT F protease 47 | BoNTA LC inh 1 inactive | BoNTF LC inh 1 inactive | LF protease CP1 inactive
CCOC(=O)CSc1nc2sc3c(c2c(=O)n1-c1ccc(OC)cc1)CCN(C)C3	BoNT A protease 42, BoNT F protease inconclusive | BoNTA LC inh 1 inactive | BoNTF LC inh 1 inactive | LF protease CP1 inactive
CC(C)OC(=O)CC1C(=O)NCCN1C(=S)NC(=O)c1ccccc1 (configuration not stated)	BoNT F protease 35 | BoNTA LC inh 1 inactive | BoNTF LC inh 1 inactive | LF protease CP1 inactive
COC(=O)CNC(=O)COc1ccccc1	none
O=S(=O)(Nc1ccc(Cl)nn1)c1ccccc1	BoNT F protease 38 | BoNTA LC inh 1 inactive | BoNTF LC inh 1 inactive | LF protease CP1 inactive
CCN(CC)c1ccc(NC(=O)c2ccco2)c(C)c1	none
COc1cc(OC)cc(-c2ncc3ccccn23)c1	none (no result: BH1578 lux ind) | BoNTA LC inh 1 inactive | BoNTF LC inh 1 inactive | LF protease CP1 inactive
COc1ccc(C(=O)Nc2ccc3c(c2)nc2n3CCSC2)cc1	BoNT F protease 38 | BoNTA LC inh 1 inactive | BoNTF LC inh 1 inactive | LF protease CP1 inactive
COc1ccc(-c2cn3c(C)c(C(=O)NC(C)(C)C)sc3n2)cc1	none
CCCCN(C)C(=O)c1cc2cc3ccc(OC)cc3nc2s1	none | BoNTA LC inh 1 inactive | BoNTF LC inh 1 inactive | LF protease CP1 inactive
COc1ccc2oc(C(=O)CCC(=O)O)c(N)c2c1	none
O=C(c1nn2c(C(F)(F)F)cc(-c3cccs3)nc2c1Br)N1CCCc2ccccc21	BoNT A protease 47 | BoNTA LC inh 1 inactive | BoNTF LC inh 1 inactive | LF protease CP1 inactive
CCCn1c2ccccc2c2nc3ccccc3nc21	BoNT A protease 57, Anthrax LF prot 31 | BoNTA LC inh 1 inactive | BoNTF LC inh 1 inactive | LF protease CP1 inactive
COc1ccc(-n2nnnc2SCC(=O)NC2CC2)cc1	none (no result: BJeLR lethal)
CCOC(=O)c1cnn2c(C(F)(F)F)cc(-c3ccco3)nc12	none
Nc1ccc(-c2nnn(CC(=O)N3CCCCC3)n2)cc1	Anthrax LF prot 46, BoNT F protease inconclusive | BoNTA LC inh 1 inactive | BoNTF LC inh 1 inactive | LF protease CP1 inactive
Cc1nc2nc(CSc3ccc(Cl)cc3)cc(=O)n2[nH]1	BoNT F protease 79 | BoNTA LC inh 1 inactive | BoNTF LC inh 1 inactive | LF protease CP1 inactive
CCOCCCNC(=O)C(c1ccc(C)cc1)N(Cc1ccc2c(c1)OCO2)C(=O)CNC(C)=O (configuration not stated)	BoNT F protease 35 | BoNTA LC inh 1 inactive | BoNTF LC inh 1 inactive | LF protease CP1 inactive
Cc1cccc(C(C)C)c1NC(=O)C1CN(S(=O)(=O)c2ccccc2)CCN1S(=O)(=O)c1ccccc1 (configuration not stated)	BoNT A protease 38, Anthrax LF prot 37 | BoNTA LC inh 1 inactive | BoNTF LC inh 1 inactive | LF protease CP1 inactive
CCOc1ccc(OCCOCCNCCOC)cc1	BoNT F protease 41 | BoNTA LC inh 1 inactive | BoNTF LC inh 1 inactive | LF protease CP1 inactive
